CYP2C19 activ: human CYP2C19 activators, primary screen, biochemical, luminescence; 96,000 tested, under 10 active; AID 1025, 2008; recombinant CYP2C19, luciferin-H EGE luminescence; active compounds read high; 0 = fully inhibited enzyme, 1 = untreated enzyme; activation factor at 5 µM; Cytochrome P450 2C19 (Homo sapiens), P33261;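 active = activation factor of at least 2 at 5 µM in the primary screen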;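 note: 0 = wells with 2.5 mM tranylcypromine and 1 = vehicle-only wells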
CYP2C19 inh: blockers of cytochrome P450 2C19 activity – biochemical, luminescence, ADME assay, primary screen | CYP2C19 Supersomes, luciferin-H EGE luminescence, 30 min | inhibition, % at 5 µM | P33261 | 96,000 tested, 21% active | AID 778, 2007;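 active = CYP2C19 inhibition above a set limit at 5 µM in the primary screen, cut at about 50% in these data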;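 note: plate controls were negative control wells for no effect and 2.5 mM tranylcypromine positive control for full effect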
CYP2C9 activ: human CYP2C9 activators, primary screen, biochemical, luminescence. recombinant CYP2C9, luciferin-H conversion; active compounds read high; factor 1 = untreated enzyme, 0 = blocked. activation factor at 5 µM. 96,000 tested, 1.4% active. AID 1024, 2008;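 active = activation factor of 2 or more for CYP2C9 at a 5 µM dose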;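 note: 0 = sulfaphenazole-blocked wells and 1 = vehicle-only wells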
Pyk2 oligo antag: antagonists of Pyk2 self-association, primary screen, Q293 cells, FERM NanoBiT luminescence, HTS | Protein-tyrosine kinase 2-beta (Homo sapiens), Q14289 | active compounds read low | z-score (the deposit names both 25 µM and 10 µM) | 99,000 tested, 0.83% active | AID 1347419, 2020;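 active = Z-score of -3 or lower, scaled per plate to the spread of control and sample wells; inactive = z-score above -3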;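 note: negative z-score means lost luminescence so less FERM oligomerization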
CYP2C9 inh: blockers of cytochrome P450 2C9 activity – biochemical, luminescence, ADME assay, primary screen; CYP2C9 Supersomes, luciferin-H conversion; inhibition, % at 5 µM; 96,000 tested, 20% active; AID 777, 2007;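 active = blocking of liver enzyme CYP2C9 beyond about 50% at 5 µM, limit read from the data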
Numbers without * were called inactive; . = no result shown. Shown are actives, neighbours in structure and some others; about 28% of the full set was active somewhere.

SMILES	CYP2C19 activ	CYP2C19 inh	CYP2C9 activ	Pyk2 oligo antag	CYP2C9 inh
O=C(CSc1nc2[nH]ncc2c(=O)[nH]1)NCc1ccc(F)cc1	.	.	.	0.03	.
CC(C)NC(=O)c1cc(-c2ccc(Br)cc2)on1	1.1	-9.2	1	-0.62	2.7
O=C(NCCCN1CCOCC1)c1cc2c(s1)CSC2	0.9	11.2	1.1	1.55	-10.6
COCCOC(=O)C1=C(C)NC2=C(C(=O)CCC2)C1c1cc2c(cc1Br)OCO2 (stereo not drawn)	0	96.4*	0.2	-0.81	78.7*
Cc1ccc(NC(=O)c2ccco2)cc1NC(=O)CSc1nnc(-c2cccs2)n1C	1.1	-6.3	0.9	0.4	13.1
CC1S/C(=C(\C#N)C(=O)NCc2ccco2)N(Cc2ccco2)C1=O (stereo not drawn)	0.7	29.6	0.9	-0.01	12.3
CC(C)(C)NC(=O)C(c1ccsc1)N(CCc1ccccc1)C(=O)Cn1nnc2ccccc21 (stereo not drawn)	1.1	-6.2	1.1	0.85	-13.2
C=CCn1c2ccccc2c2nnc(SC(CC)C(=O)Nc3sc4c(c3C#N)CCCC4)nc21 (stereo not drawn)	0.5	53.3*	0.3	-1.71	72.6*
Cc1cc(C(F)F)nn1CC(=O)N1CCSCC1	.	.	.	0.02	.
O=C(c1ccc([N+](=O)[O-])cc1)n1nc(-c2ccccc2)nc1NCc1ccccc1	0.5	49.5	0.9	0.05	12.2
COc1cc(/C=C(\NC(=O)c2ccccc2)C(=O)Nc2cccc(O)c2)c([N+](=O)[O-])cc1OC	0.9	6.4	0.7	0.48	26.6
C/C(=N\N=C\c1ccccc1)c1nnn(-c2nonc2N)c1C	0.7	25.4	0.6	0.37	38.6
COc1cccc(CC(NC(C)=O)C(=O)NC2CCN(c3nc(C)cc(C)c3C#N)CC2)c1 (stereo not drawn)	0.3	67.3*	0.7	-0.6	27.9
COc1cccc(-c2ccc(C#N)c(OC(=O)c3c(Cl)cccc3Cl)n2)c1	0.9	11.6	0.5	-0.05	50.6*
O=C(O)COc1ccc2c3c(c(=O)oc2c1)CCC3	1	-2.5	1	0.99	3.6
O=C(CCSc1nnc(-c2ccncc2)o1)Nc1ccccc1	0.1	86.4*	0.2	1.3	84.9*
Cc1nc(NS(=O)(=O)c2ccc(Br)cc2)c2c3c(sc2n1)CCC3	0.2	76.5*	0	-2.66	97.1*
COC(=O)c1ccc(C2C(C(=O)Nc3ccc(C)cc3C)=C(C)Nc3ncnn32)cc1 (stereo not drawn)	0.4	61.7*	0.7	.	25.2
CCOc1ccc(OCC)c(S(=O)(=O)N2CCC(C)CC2)c1	0.4	59.7*	0.7	-1.54	33.8
Cc1ccc(S(=O)(=O)C2(C(=O)NCc3ccc4c(c3)OCO4)CC2)cc1	0.3	68.8*	0.4	.	63.5*
CC(=O)Nc1nc(=S)ss1	1.1	-10.5	0.9	0.82	12.0
Cc1cc(C)cc(OCc2nnc(SCC(=O)N3CCN(c4ccccc4)CC3)o2)c1	0.6	38.8	0.8	1.09	21.3
COc1ccc(NC(=O)c2ccco2)c([N+](=O)[O-])c1	.	.	.	0.13	.
COc1ccc(-c2noc(COc3ccccc3OC)n2)cc1OC	0.2	77.5*	1.7	.	-73.3
Cc1ccc(-c2nc(C3CCN(S(C)(=O)=O)CC3)no2)cc1	1.1	-6.5	1.1	-0.25	-8.2
SMILES	CYP2C19 activ	CYP2C19 inh	CYP2C9 activ	Pyk2 oligo antag	CYP2C9 inh
Cc1[nH]n(-c2ccccc2)c(=O)c1/C=N/N1C(=O)c2ccc3c4c(ccc(c24)C1=O)CC3	.	.	.	-0.59	.
CC(C)(C)NC(=O)C(c1ccccc1)N(Cc1ccco1)C(=O)c1csnn1 (stereo not drawn)	0.9	13.1	0.9	-0.4	9.2
CCn1nnnc1SCC(=O)Nc1cccc(NC(C)=O)c1	1.1	-5.8	1.1	1.5	-6.8
O=C(NCc1csc(-c2ccccc2)n1)c1ccco1	0.2	83.8*	0.9	0.37	13.7
Cc1nn(C)c(Oc2cccc(Cl)c2)c1C=O	0.6	43.4	0.9	0.24	7.5
COc1ccc(OC)c(C(C)NC(=O)c2ccco2)c1 (stereo not drawn)	0.2	82.0*	0.3	-0.95	66.3*
CCOc1ccc(C(=O)COC(C)=O)cc1	0.9	13.1	1	1.27	3.9
Cn1c(Oc2ccccc2NCc2cc(Br)ccc2O)cc(=O)n(C)c1=O	0.2	76.3*	0.1	-3.06*	94.8*
CCN1CCCC1CN(Cc1cc2cc(OC)ccc2[nH]c1=O)C(=O)NCc1ccccc1 (stereo not drawn)	0.9	12.1	0.7	0.99	27.6
COc1ccc(OC)c(/C=N/NC(=O)c2cc(-c3ccc(C)o3)nc3ccccc23)c1	.	.	.	-0.52	.
Cc1ccc(C2=NCCNC2=O)c(C)c1	1	-3.2	0.9	0.46	5.0
COc1ccc(S(=O)(=O)NCc2ccc3c(c2)OCO3)cc1C	0	99.9*	0.8	-0.32	24.0
COc1cc2c(cc1OC)C(C)N(C(=O)C1COc3ccccc3O1)CC2 (stereo not drawn)	0.2	79.6*	0.4	0.48	57.4*
CC(NC(=O)C1CCCCC1)C(=O)NC1=NCCS1 (stereo not drawn)	0.9	8.0	1	-0.38	-0.6
O=C(Nc1ccccc1N1CCCC1)c1ccc(Br)o1	0.4	56.8*	0.5	0.02	53.2*
Cc1cc2c(cc(C(=O)NCCCN3CCOCC3)n2Cc2ccc(Cl)cc2)o1	0.6	44.9	0.5	-0.08	49.8
CCOC(=O)c1cccc(NC(=O)CSc2nnc(C)n2Cc2ccccc2)c1	0.1	86.6*	0.1	-1.46	91.3*
O=C(CCc1ccccc1)c1ccc2c(c1)OCCCO2	1	-1.5	0.8	-1.06	16.5
CS(=O)(=O)Nc1cccc(C(=O)CC2(O)C(=O)Nc3ccc(Br)cc32)c1 (stereo not drawn)	0.9	8.7	1.3	1.16	-30.0
Nc1nnc(CC(=O)N/N=C/c2cccc(OCCOc3ccccc3)c2)s1	1.1	-8.1	1	-1.01	0.0
CN(C)S(=O)(=O)NCc1ccc2c(c1)OCO2	0.3	69.3*	0.7	0.78	29.9
CCCn1nc(C(=O)Nc2ccc(S(=O)(=O)Nc3nccs3)cc2)c2ccccc2c1=O	0.9	5.2	0.4	-1.72	59.5*
Cc1occc1-c1nnc(SCC(=O)Nc2nccs2)n1Cc1ccco1	0.3	72.1*	0.5	0.13	54.6*
O=S(=O)(c1cc(Cl)ccc1Br)N1CCOCC1	0.6	39.0	2.9*	0.17	-191.2
CC(=O)CSc1nnc(Cc2ccc3c(c2)OCO3)o1	.	.	.	0.95	.
SMILES	CYP2C19 activ	CYP2C19 inh	CYP2C9 activ	Pyk2 oligo antag	CYP2C9 inh
O=C(NNC1=C(C(=O)C(F)(F)F)CCC1)c1ccc(Br)cc1	0.9	6.7	0.3	-0.15	69.2*
CCOC(=O)Cn1c(CN2CCOCC2)nc2c1c(=O)n(C)c(=O)n2C	1.2	-16.2	1.2	.	-16.9
CCOC(=O)c1cc(C)n(-c2c(C)n(C)n(-c3ccccc3)c2=O)c1C	1.1	-7.4	1.2	0.69	-16.1
COc1ccc(OC)c(S(=O)(=O)NCCc2ccccc2)c1	0.1	87.1*	0.3	2.25	69.0*
CCSc1nc(C)cc(Oc2ccc(=O)n(C)n2)n1	0.9	11.2	1	0.98	-0.1
COC(=O)CSc1nc(C)c(Oc2ccccc2)c(=O)[nH]1	0.4	64.0*	1.1	1.05	-9.4
